This note sets out measurements from PubChem BioAssay (NCI).

This is part of a sample that, as a whole, favours compounds with a hit. Of some 83,000 tested, about 20% had one in any assay.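 Activity criterion: percent growth below 10, measured after cells in 96-well plates were exposed to a single compound concentration for 48 hours.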 A number with no mark means an inactive call. Activity calls are given as the source filed them.

Among the test systems are HCT-15 colon; HT29 colon; SNB-75 CNS; SNB-19 CNS; U251 CNS; PC-3 prostate; SK-MEL-5 melanoma; UACC-62 melanoma; LOX IMVI melanoma; SK-MEL-28 melanoma; SK-MEL-2 melanoma; EKVX NSCLC; UO-31 renal; TK-10 renal; ACHN renal; CAKI-1 renal; A498 renal; CCRF-CEM leukemia; MOLT-4 leukemia; SN12C renal.
Holding throughout (test): NCI-60 one-dose screen, 48 h (100 = growth as untreated, 0 = no growth, -100 = all killed)
Conditions in all cases: 10 µM

As for `O=C1Nc2ccc(Cl)cc2/C1=C/c1cccc(OCc2ccccn2)c1`, the growth with HCT-15 colon was -66.8% (active); with HT29 colon it was -63.8% (active); in the test with SNB-75 CNS it was 34.8%; in the test with SNB-19 CNS, 0.791% (active); with U251 CNS, -90.7% (active); with PC-3 prostate it was -9.7% (active). The growth in the test on SK-MEL-5 melanoma is -47.3% (active); in the test on UACC-62 melanoma, -81.2% (active); in the test with LOX IMVI melanoma, -89.9% (active); in the test on SK-MEL-28 melanoma, -49.2% (active); with SK-MEL-2 melanoma, -50.6% (active); in the test on EKVX NSCLC, 10.7%. Also, the growth in the test with UO-31 renal was 8.26% (active); with TK-10 renal, 10.5%; with ACHN renal, -40.3% (active); in the test on CAKI-1 renal, -7.95% (active); in the test on A498 renal, 95%; in the test on CCRF-CEM leukemia, -23.1% (active). Besides, in the test on MOLT-4 leukemia, the growth is 4.5% (active).
`Nc1nc2c(F)c(F)c(F)c(F)c2s1`: the growth is 102% with HCT-15 colon; 104% with HT29 colon; 83.1% in the test with SNB-75 CNS; 99.8% with SNB-19 CNS; 96.5% in the test with U251 CNS; 104% in the test on PC-3 prostate. For the same compound, the growth is 95.7% in the test on SK-MEL-5 melanoma; 96.6% in the test on UACC-62 melanoma; 109% in the test with SK-MEL-28 melanoma; 106% in the test on SK-MEL-2 melanoma; 46.1% with EKVX NSCLC; 113% in the test on SN12C renal. For the same compound, the growth in the test on UO-31 renal was 91%; in the test on TK-10 renal, 101%; in the test with ACHN renal it was 114%; in the test with CAKI-1 renal it was 85.7%; in the test on A498 renal, 114%; with CCRF-CEM leukemia it was 106%. In the test with MOLT-4 leukemia, the growth is 105%.
For `CC(C)C1=C[C@@]23CC[C@@H]4[C@](C)(CCC[C@]4(C)C(=O)NCc4ccccc4)[C@H]2C[C@@H]1[C@H]1C(=O)CCC(=O)[C@H]13`, the growth in the test on HCT-15 colon is 56%; with HT29 colon it was 81.7%; in the test with SNB-75 CNS it was 80.8%; with SNB-19 CNS, 83.2%; in the test on U251 CNS, 67%; with PC-3 prostate it was 36.9%. Moreover, the growth is 69.3% with SK-MEL-5 melanoma; 59.6% in the test on UACC-62 melanoma; 27% with LOX IMVI melanoma; 68.6% in the test with SK-MEL-28 melanoma; 99.2% in the test with SK-MEL-2 melanoma; 49.8% in the test with EKVX NSCLC. In addition, the growth with UO-31 renal is 48.1%; in the test on TK-10 renal it was 96.9%; in the test with ACHN renal it was 70.7%; in the test with CAKI-1 renal, 88.7%; in the test with A498 renal, 97.8%; with CCRF-CEM leukemia it was 9.73% (active). For the same compound, in the test with MOLT-4 leukemia, the growth is 16.2%.
For the compound `Cc1ccc2nc3c(nc2c1)c1cc(I)ccc1n3CCN(C)C`, the growth with HCT-15 colon is 10.1%; in the test with HT29 colon, 14.4%; in the test with SNB-75 CNS, 30.6%; in the test with SNB-19 CNS, 24.9%; in the test with U251 CNS, 24.2%; in the test with PC-3 prostate, 26%. For the same compound, the growth in the test on SK-MEL-5 melanoma was 48.1%; with UACC-62 melanoma, 59.1%; with SK-MEL-28 melanoma, 11.9%; with SK-MEL-2 melanoma, 52.2%; with EKVX NSCLC, 30.9%; in the test with SN12C renal it was 21.4%. The growth with UO-31 renal is 8.11% (active); in the test with TK-10 renal, 48.9%; in the test on ACHN renal, 6.64% (active); in the test on CAKI-1 renal, 8.68% (active); with A498 renal, 62.9%; in the test with CCRF-CEM leukemia it was 32.7%. Further, in the test on MOLT-4 leukemia, the growth is 10%.
Take `COc1cc(OC(F)(F)F)ccc1C(=O)Nc1sc2c(c1C#N)CCC(=O)C2`: the growth in the test with HCT-15 colon was 14.6%; in the test with HT29 colon, 95%; in the test with SNB-75 CNS it was 93.7%; in the test on SNB-19 CNS it was 91.8%; in the test on U251 CNS it was 7.29% (active); with PC-3 prostate, 37.6%. The growth is 72.3% with SK-MEL-5 melanoma; 65.6% in the test on UACC-62 melanoma; 64.7% in the test with LOX IMVI melanoma; 121% in the test with SK-MEL-28 melanoma; 105% with SK-MEL-2 melanoma; 46.7% in the test with EKVX NSCLC. Also, the growth is 62.4% in the test with UO-31 renal; 94.2% in the test on TK-10 renal; 87.1% in the test on ACHN renal; 71.6% with CAKI-1 renal; 137% with A498 renal; 18.3% in the test on CCRF-CEM leukemia. Moreover, the growth with MOLT-4 leukemia was 90.8%.
With `O=c1oc2ccc(-c3ccc(F)cc3F)cc2c(=O)n1-c1ccc(F)cc1`, the growth is 5.32% (active) in the test on HCT-15 colon; 59.6% with HT29 colon; -14% (active) in the test with SNB-75 CNS; 13.3% with SNB-19 CNS; 18% in the test with U251 CNS; 0.638% (active) in the test on PC-3 prostate. Moreover, the growth in the test with SK-MEL-5 melanoma is -77.9% (active); in the test with UACC-62 melanoma it was -50.2% (active); in the test on LOX IMVI melanoma, 1.46% (active); with SK-MEL-28 melanoma, -0.667% (active); in the test with SK-MEL-2 melanoma it was -61.5% (active); in the test with EKVX NSCLC, 4.34% (active). The growth was -3.9% (active) in the test with UO-31 renal; 20.5% in the test with TK-10 renal; -12.7% (active) in the test on ACHN renal; -24.1% (active) in the test with CAKI-1 renal; -17.2% (active) in the test on A498 renal; 1.33% (active) with CCRF-CEM leukemia. Besides, the growth in the test with MOLT-4 leukemia is -32.1% (active).
For `COc1cccc(/C=C2\N=C(C)N(CCc3ccc(S(N)(=O)=O)cc3)C2=O)c1`, the growth with HCT-15 colon was 105%; with HT29 colon it was 108%; in the test with SNB-75 CNS, 98%; with SNB-19 CNS, 95.1%; with U251 CNS, 99.9%; in the test with PC-3 prostate, 98.4%. For the same compound, the growth was 102% in the test on SK-MEL-5 melanoma; 94% in the test on UACC-62 melanoma; 97.4% in the test with LOX IMVI melanoma; 105% with SK-MEL-28 melanoma; 109% with SK-MEL-2 melanoma; 95.6% with EKVX NSCLC. Further, the growth in the test with UO-31 renal is 90.9%; in the test on TK-10 renal, 97.6%; in the test on ACHN renal, 107%; in the test on CAKI-1 renal, 78.8%; with A498 renal, 101%; in the test on CCRF-CEM leukemia, 96.4%. The growth in the test with MOLT-4 leukemia is 97.8%.
Turning to `CCOc1ccc(/C=N/NC(=O)Cn2nc(Cc3ccccc3)c3onc(C)c3c2=O)cc1`, the growth in the test on HCT-15 colon is 63.1%; with HT29 colon, 42%; in the test with SNB-75 CNS it was -23.7% (active); in the test with SNB-19 CNS, -3.49% (active); in the test with U251 CNS it was -21.4% (active); with PC-3 prostate it was 22.5%. The growth is 68.3% in the test on SK-MEL-5 melanoma; 36.9% with UACC-62 melanoma; 14.2% in the test with LOX IMVI melanoma; 54.3% in the test on SK-MEL-28 melanoma; 3.12% (active) in the test with SK-MEL-2 melanoma; 23.9% in the test on EKVX NSCLC. Further, the growth in the test on UO-31 renal was -2.49% (active); in the test with TK-10 renal it was 25.6%; in the test with ACHN renal, 6.42% (active); with CAKI-1 renal, 12%; in the test on A498 renal it was -6.43% (active); in the test with CCRF-CEM leukemia, 86.6%. For the same compound, the growth in the test with MOLT-4 leukemia is 79.6%.
